Results reported in publication PMC11006913.

Target: T1, NKX2-4 (Homo sapiens, UniProt Q9H2Z4 175-261, T231S)
T1 sequence: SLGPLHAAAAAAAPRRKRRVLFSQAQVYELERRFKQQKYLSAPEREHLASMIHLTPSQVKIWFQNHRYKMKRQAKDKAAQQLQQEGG
Test: PBM; 200 nM protein, PBS
Details: dsDNA, one strand shown

Sequence	binding signal
GCGCGACA	10 upbm affinity estimate (log intensity, higher = more binding, comparable within an allelic series)
CTCGAGTA	12.6 upbm affinity estimate (log intensity, higher = more binding, comparable within an allelic series)
CGGCTGTA	9.8 upbm affinity estimate (log intensity, higher = more binding, comparable within an allelic series)
CAAGCCAG	9.62 upbm affinity estimate (log intensity, higher = more binding, comparable within an allelic series)
GAACTGGC	9.49 upbm affinity estimate (log intensity, higher = more binding, comparable within an allelic series)
AGAGCACT	12.3 upbm affinity estimate (log intensity, higher = more binding, comparable within an allelic series)
GGCAGTCA	10 upbm affinity estimate (log intensity, higher = more binding, comparable within an allelic series)
GCTGTGCA	9.66 upbm affinity estimate (log intensity, higher = more binding, comparable within an allelic series)
GTCAAGGA	11.9 upbm affinity estimate (log intensity, higher = more binding, comparable within an allelic series)
CAAACCCG	9.55 upbm affinity estimate (log intensity, higher = more binding, comparable within an allelic series)
CAGTGACC	9.84 upbm affinity estimate (log intensity, higher = more binding, comparable within an allelic series)
AGCTGCGG	9.21 upbm affinity estimate (log intensity, higher = more binding, comparable within an allelic series)
CCCCGCCG	9.45 upbm affinity estimate (log intensity, higher = more binding, comparable within an allelic series)
AAAGCACT	11.9 upbm affinity estimate (log intensity, higher = more binding, comparable within an allelic series)
CATCGCGA	9.66 upbm affinity estimate (log intensity, higher = more binding, comparable within an allelic series)
CCGCCATA	9.79 upbm affinity estimate (log intensity, higher = more binding, comparable within an allelic series)
CCGCTACC	9.7 upbm affinity estimate (log intensity, higher = more binding, comparable within an allelic series)
ATCCCTCC	9.87 upbm affinity estimate (log intensity, higher = more binding, comparable within an allelic series)
AAAGTACT	12.8 upbm affinity estimate (log intensity, higher = more binding, comparable within an allelic series)
AACGCTGG	9.71 upbm affinity estimate (log intensity, higher = more binding, comparable within an allelic series)

Sequence	binding signal
CAACCGTC	9.78 upbm affinity estimate (log intensity, higher = more binding, comparable within an allelic series)
GACACCGC	9.29 upbm affinity estimate (log intensity, higher = more binding, comparable within an allelic series)
GAGTGCCA	12.3 upbm affinity estimate (log intensity, higher = more binding, comparable within an allelic series)
CCAGAGAC	9.67 upbm affinity estimate (log intensity, higher = more binding, comparable within an allelic series)
CGCCCTGA	9.84 upbm affinity estimate (log intensity, higher = more binding, comparable within an allelic series)
GCACGGGC	9.54 upbm affinity estimate (log intensity, higher = more binding, comparable within an allelic series)
AGCTCGCG	9.58 upbm affinity estimate (log intensity, higher = more binding, comparable within an allelic series)
CTCAAGAG	12.8 upbm affinity estimate (log intensity, higher = more binding, comparable within an allelic series)
CCGCGGTA	9.73 upbm affinity estimate (log intensity, higher = more binding, comparable within an allelic series)
ACATGCAG	9.63 upbm affinity estimate (log intensity, higher = more binding, comparable within an allelic series)
GCGGCGAC	9.58 upbm affinity estimate (log intensity, higher = more binding, comparable within an allelic series)
GCTATAGC	9.98 upbm affinity estimate (log intensity, higher = more binding, comparable within an allelic series)
CACGCACG	9.75 upbm affinity estimate (log intensity, higher = more binding, comparable within an allelic series)
GCACTCAA	12.9 upbm affinity estimate (log intensity, higher = more binding, comparable within an allelic series)
CTCTTGAA	12.8 upbm affinity estimate (log intensity, higher = more binding, comparable within an allelic series)
AAAGTAGC	11.9 upbm affinity estimate (log intensity, higher = more binding, comparable within an allelic series)
GCAAGTGC	12.1 upbm affinity estimate (log intensity, higher = more binding, comparable within an allelic series)
ATCACACC	9.93 upbm affinity estimate (log intensity, higher = more binding, comparable within an allelic series)
ACTCATAG	11.8 upbm affinity estimate (log intensity, higher = more binding, comparable within an allelic series)
CGGTCGTA	9.64 upbm affinity estimate (log intensity, higher = more binding, comparable within an allelic series)
